# Most compounds without a hit are left out; they make up all but 6.4% or so of the library.
# RORg inh: blocks mouse ROR gamma transcriptional activity; AID 2551; Potency, µM (top dose mostly 53.6 µM), for the others: at the highest dose activity change, negative = inhibition, actives largely listed as inhibitors; Drosophila S2 Gal4-RORgamma UAS-luciferase reporter, 20 h; 310,000 compounds, 5.4% hits; P51450; also: nearly all actives have a fitted effect of over 60% in size
# Target sequence (P51450 whole entry, looked up, the tested form may be a part): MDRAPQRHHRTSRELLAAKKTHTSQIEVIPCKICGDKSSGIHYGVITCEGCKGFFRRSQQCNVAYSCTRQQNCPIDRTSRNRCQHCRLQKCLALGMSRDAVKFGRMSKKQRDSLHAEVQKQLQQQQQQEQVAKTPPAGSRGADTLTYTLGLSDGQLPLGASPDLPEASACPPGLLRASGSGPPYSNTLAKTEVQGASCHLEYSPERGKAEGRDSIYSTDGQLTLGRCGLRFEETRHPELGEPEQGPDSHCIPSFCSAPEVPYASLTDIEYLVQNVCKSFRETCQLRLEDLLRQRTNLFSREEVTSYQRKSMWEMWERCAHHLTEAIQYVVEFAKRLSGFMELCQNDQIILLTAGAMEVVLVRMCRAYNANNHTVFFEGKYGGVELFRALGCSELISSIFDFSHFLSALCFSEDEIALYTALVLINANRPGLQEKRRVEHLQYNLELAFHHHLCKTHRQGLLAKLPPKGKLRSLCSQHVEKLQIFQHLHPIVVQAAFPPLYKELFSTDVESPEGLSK
#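 Read-out: Photinus luciferase luminescence; inhibitors lower reporter signal. Insect Schneider cells with Gal4-ROR gamma fusion under metallothionein promoter, UAS reporter; 700 uM final copper sulfate induction, 20 hr, ambient temperature.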
# Luc counter: counter-screen: inhibitors of Kinase-Glo firefly luciferase | Q27757 | Kinase-Glo luciferase, ATP luminescence, 8 min | Potency, µM (titrated, usually from 38.3 µM), without a hit: top-dose activity change, negative = inhibition, most hits filed as inhibitors | 200,000 compounds, 0.28% hits | AID 1379; also: nearly all actives have a fitted effect of over 60% in size
#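 Kinase-Glo luciferase light output from ATP and luciferin was measured with 10 uM ATP, within the enzyme's linear range. Buffer: 50 mM imidazole pH 7.2, 50 mM KCl, 7 mM MgCl2, 0.01% Tween 20, 0.05% BSA; luminescence read after 8 min at ambient temperature.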
# VP16 counter: counter-screen for ROR gamma inhibitors: Gal4-VP16 reporter. Drosophila S2 Gal4-VP16 UAS-luciferase, luminescence, 20 h. Potency, µM (highest dose often 53.6 µM), inactives show at the top dose activity, negative = inhibition, usual class: inhibitors. 310,000 compounds, 3.5% hits. AID 2546;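 also: Gal4-VP16 expression switched on by copper sulfate through the metallothionein promoter; nearly all actives have a fitted effect of over 50% in size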
# * marks the source's active call; other numbers are inactive results; ? = inconclusive; / = no result given; [ ] = dose if it differs, or a comment. Calls follow the shape of the dose curve; as a rule, active = well fitted curve in the direction sought with a large enough effect; inconclusive = small, poorly fitted or top-dose-only effect, or another doubt; inactive = no such curve, though single readings can be large; an effect the other way counts as inactive or inconclusive. % is scaled to controls: 0 for no effect and ±100 for the full control effect; potency is read from the fitted curve at half-maximal effect.
SMILES,RORg inh,Luc counter,VP16 counter
O=C(CC(=O)N/N=C/c1c(F)cccc1Cl)NCCc1ccccc1,16.0%,/,-3.1%
COc1ccccc1CNC(=O)COC(=O)Cn1cnc2ccccc21,-5.3%,-4.1%,-1.8%
CN(C)c1ccc(NC(=S)NCC2CCCO2)cc1 (configuration not stated),?,-2.8%,-14.1%
O=C1C=CC(=O)N1CCCCCCN1C(=O)C=CC1=O,3.16µM*,1.5%,0.891µM*
Nc1ccc2c(c1)OC1(CCCCC1)O2,-34.2%,-1.3%,-2.9%[10 µM]
O=S(=O)(c1ccccc1)N1CCC2(CC1)CN(c1ccccn1)C2,-1.9%,-3.7%,10.4%
N=c1n(CC(=O)c2ccc(Br)s2)c2ccccc2n1Cc1ccccc1,10µM*,/,14.1µM*
CCCCc1nc2ccn(CC(=O)N(C)C)c(=O)c2n1Cc1ccc(-c2ccccc2-c2nn[nH]n2)cc1,33.5%,4.4%[39.9 µM],-5.3%
CC(=O)NCCc1nc2cc(NC(=O)COc3cccc(C)c3)ccc2n1C,-17.9%,/,-20.5%
O=C(Nc1ccccc1-c1ccccc1)c1ccccc1,6.0%,/,-13.9%
Cc1ccc(N2CCN(C(=S)Nc3ccccc3)CC2)cc1,6.31µM*,-0.8%,?
c1ccc(-c2nc3ccccc3c3nncn23)cc1,-21.3%,1.4%,-3.1%
CC(=O)c1cccc(N=c2scc(-c3ccc(S(=O)(=O)N4CCOCC4)cc3)n2CCO)c1,?,-3.0%,2µM*
COc1ccc(-n2nc(C#N)c(Cl)cc2=O)cc1,10µM*,1.8%,12.6µM*
N#Cc1c(N)nc(SCc2ccccc2)c(C#N)c1-c1ccco1,?,1.0%,7.94µM*
COc1ccc(Nc2nc3ccccc3s2)cc1,?,-8.0%,1.6%
O=C(Nc1ccccc1)Nc1cccc(Cl)c1Cl,?,-4.8%,-1.3%
O=C(NNc1nc2c(F)cc(F)cc2s1)c1ccccc1,5.01µM*,-0.5%,?
NC(=O)[C@H]1CCCN1C(=O)[C@H](Cc1cnc[nH]1)NC(=O)[C@@H]1CCC(=O)N1,4.7%,/,4.2%
CCn1c(-c2ccc3[nH]c(C)c(C)c3c2)n[nH]c1=S,11.2µM*,/,12.6µM*
CC(=O)Nc1c(I)c(C(=O)O)c(I)c(N(C)C(C)=O)c1I,-31.2%,/,1.0%
COc1ccc(NC(=S)Nc2ccc(C)c(S(=O)(=O)N3CCCCC3)c2)cc1,?,-3.6%,?
Oc1ccc2ccccc2c1CN(Cc1c(O)ccc2ccccc12)C1CCCCC1,/,-0.7%[7.66 µM],/
C/C(=N\NC(=O)C1CC1)c1cccs1,8.6%,-11.5%,-5.6%
O=C(O)c1c[nH]c(=S)n1-c1ccc(F)cc1,-21.5%,-1.1%,-16.3%
SMILES,RORg inh,Luc counter,VP16 counter
CC(=O)OC(C)C,3.8%,/,2.8%
CCOC(=O)C(C)Sc1nc2c(c(-c3cccs3)c1C#N)CCC2 (configuration not stated),?,0.5%,25.1µM*
Oc1[nH]c2ccccc2c1N=NC(=S)NCCc1ccccc1,4.47µM*,2.2%,3.16µM*
O=C(CCc1ccccc1)NC(=S)Nc1cccc(C(=O)O)c1,-33.0%,/,-19.9%
O=C(Nc1ccc2c(c1)OCO2)Nc1ccc2c(c1)OCO2,-13.6%,-4.4%,0.4%
COc1ccc(-c2csc(N3CCC(c4ccccc4)C3)n2)cc1 (configuration not stated),11.2µM*,0.4%,-6.0%
c1ccc2c(c1)ccc1ncccc12,-10.6%,-0.8%,-3.8%
Cc1c(C=O)c2ccccc2n1CC(=O)NC(C)c1ccccc1 (configuration not stated),44.5%,0.7%,-3.5%
C/C(=N\NC(=O)c1ccccn1)c1ccc(C(=O)O)s1,-3.4%,14.1µM*,12.6%
CNS(=O)(=O)c1ccc2nc(NC(=O)/C=C/c3ccco3)sc2c1,10.2%,-2.9%,-12.3%
COc1ccc(NC(=O)C(C)N2CCN(C)CC2)cc1 (configuration not stated),9.0%,/,-0.5%
CCCCNC(=S)NCc1ccc2[nH]c(C)cc2c1,10µM*,-1.4%,?
COc1ccc(CN(C(=O)c2ccco2)c2ccc(C)c(C)c2)cc1,0.9%,-5.7%,6.1%
CC(C)(C)c1ccc(C(=O)Nc2ccc(C(=O)N3CCCC3)cc2)cc1,?,/,-10.9%
CCNS(=O)(=O)c1ccc(NC(=S)NCC2CCCO2)cc1 (configuration not stated),39.2%,1.9%,2.1%
CCc1ccc(OCC(=O)NC(NC(=S)Nc2ccccc2)C(Cl)(Cl)Cl)cc1 (configuration not stated),?,-3.4%,12.6µM*
COc1ccc(-c2[nH]ncc2CN2CCC(OCc3cccnc3)CC2)c(F)c1,3.5%,0.4%,-7.9%
Cc1cccc2sc(NNC(=O)c3ccc4c(c3)OCCO4)nc12,7.94µM*,-1.4%,12.6µM*
CC(CC(=O)N1CCN(c2cccc(Cl)c2)CC1)S(=O)(=O)c1ccc2c(c1)NC(=O)CO2 (configuration not stated),-41.4%,/,14.1µM*
O=C(O)c1cccc(NS(=O)(=O)c2ccc3c(c2)C(=O)c2ccccc2C3=O)c1,19.3%,/,-7.7%
COc1cccc(N2CCN(C(=O)c3oc4ccccc4c3NC(=O)CCc3cc(OC)no3)CC2)c1,-17.9%,/,-0.1%
O=C(CSc1nnc(CNC(=O)c2ccco2)o1)Nc1cccc(Cl)c1,-2.4%,/,-0.1%
COc1ccc(CC(=O)Nc2sc3c(c2C(N)=O)CCCC3)cc1,?,/,14.7%
O=C(c1cc(-c2ccc(O)cc2)on1)N1CCCCCC1,-2.2%,/,2.1%
COc1ccccc1Sc1nc(-c2ccccn2)ncc1OC,7.94µM*,0.7%,?
SMILES,RORg inh,Luc counter,VP16 counter
CCc1ccc(NC(=S)NCc2cccnc2)cc1,-9.1%,/,16.6%
CN(C)Cc1c[nH]c2nc[nH]c(=O)c12,/,-0.8%[7.66 µM],/
C#CC[N+](C)(C)CCCCCCCCCC,?,0.9%,-2.8%
COc1ccc(-c2nc(N)c(C#N)c(-c3cccnc3)c2C)cc1,26.9%,/,-10.8%
O=C(CCC(=O)OCC(=O)c1ccc(-c2ccccc2)cc1)Nc1cccc(Cl)c1,7.08µM*,-1.8%,12.6µM*
O=S(=O)(c1ccc(NC(=S)NN=C2CCCCC2)cc1)N1CCOCC1,8.91µM*,-3.4%,?
COc1cc(OC)c2c(c1C(CCN1CCCC1)c1ccc(N(C)C)cc1)OC(=O)CC2c1ccc(N(C)C)cc1 (configuration not stated),15.1%,/,-10.0%
CC(C)COc1ccc(-c2nnc(-c3ccco3)o2)cc1,?,-14.8%,?
Cc1ccccc1OCCCc1c(C)n[nH]c1C,7.08µM*,0.5%,4.3%
O=C(Nc1ccsc1C(=O)O)c1ccc(Cl)cc1,-38.3%,/,?
CCN(CC)S(=O)(=O)c1ccc(C)c(NC(=S)N2CCN(Cc3ccc4c(c3)OCO4)CC2)c1,11.2µM*,0.8%,22.4µM*
